# Measured values taken from paper PMC5540273 (PLoS ONE, 2017).
# Key:
# Settings in all cases: concentration: 1 μM, replicates: in singlicate; n = 1
# [1] = test system: CSF1R-autoinhibited
# [2] = test system: CSF1R
# [3] = test system: CSK
# [4] = test system: CSNK1A1L
# [5] = test system: CSNK1A1
# [6] = test system: CSNK1D
# [7] = test system: CSNK1E
# [8] = test system: CSNK1G1
# [9] = test system: CSNK1G2
# [10] = test system: CSNK1G3
# [11] = test system: CSNK2A1
# [12] = test system: CSNK2A2
# [13] = test system: T1, CTK
# T1 construct: gene MATK
# [14] = test system: DAPK1
# [15] = test system: DAPK2
# [16] = test system: DAPK3
# [17] = test system: T2, DCAMKL1
# T2 construct: gene DCLK1
# [18] = test system: T3, DCAMKL2
# T3 construct: gene DCLK2
# [19] = test system: T4, DCAMKL3
# T4 construct: gene DCLK3
# [20] = test system: DDR1
# 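Note: KINOMEscan kinase panel screen.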
Compound,%Inh [1] [%],%Inh [2] [%],%Inh [3] [%],%Inh [4] [%],%Inh [5] [%],%Inh [6] [%],%Inh [7] [%],%Inh [8] [%],%Inh [9] [%],%Inh [10] [%],%Inh [11] [%],%Inh [12] [%],%Inh [13] [%],%Inh [14] [%],%Inh [15] [%],%Inh [16] [%],%Inh [17] [%],%Inh [18] [%],%Inh [19] [%],%Inh [20] [%]
Nc1n[nH]c2nnc(-c3ccccc3)cc12 [SB-517389],0,18,0,10,0,6,28,7,0,17,0,16,0,28,0,17,11,0,29,9
NC(=O)c1sc(-n2cnc3ccccc32)cc1OCc1ccccc1F [GSK1024306],24,0,0,0,0,17,20,0,0,18,10,6,12,3,0,0,0,1,0,19
Cn1ccc2ncnc(Oc3ccc(NC(=O)Nc4cccnc4)c(Cl)c3)c21,0,82,0,10,8,0,0,0,5,0,0,19,21,7,0,0,11,0,0,99.3
COc1cc2c(Nc3cccc(NC(=O)c4ccccc4)c3)ncnc2cc1OCCCN1CCOCC1 [GSK223810],0,83,23,63,62,60,54,13,0,18,6,22,0,0,15,28,0,14,16,12
Cl.Cn1ccc(-c2cccc(Nc3ccnc4cc(-c5nccs5)ccc34)c2)n1 [GW525701],29,0,0,5,0,12,21,5,0,0,0,0,0,17,0,2,13,0,26,52
CS(=O)(=O)CCNCc1ccc(-c2ccc3ncnc(Nc4ccc(OCc5ccccc5)c(Cl)c4)c3c2)o1.Cl [GW574783],7,0,0,20,0,15,10,0,0,6,3,5,0,0,0,0,0,0,4,10
Clc1cccc(-c2nc(Nc3ccncc3)c3ccccc3n2)c1 [GW873004],0,0,0,7,29,12,23,3,10,18,0,14,0,0,0,11,13,0,41,79
CC(=O)Nc1n[nH]c2ncc(-c3ccccc3)cc12 [SB-548492],0,19,3,21,0,0,34,0,0,4,20,25,38,100,1,0,36,15,0,0
COc1ccc(Nc2nccc(N3CCC(NC(=O)c4cccc(NC(C)=O)c4)C3)n2)cc1 (centres unmarked) [GSK1379732],49,1,0,7,0,13,16,9,0,24,0,1,0,0,13,18,0,0,7,0
CCc1nc(-c2cccc(N(C)S(=O)(=O)c3ccccc3)c2)c(-c2ccnc(Nc3ccc(N4CCN(C(C)=O)CC4)nc3)n2)s1 [GSK1645895],0,17,50,0,0,2,55,20,0,26,18,6,0,21,0,4,10,0,4,44
